# From PubChem BioAssay AID449764 (Southern Research Specialized Biocontainment Screening …, 2010)
# Screen size: about 2,300 compounds; about 1,700 (74%) were called active. No rule for the calls is given here. So high a share suggests a set chosen from earlier hits. The list shows a part of the results. Entries with a potency or affinity are not part of this list.
# Assay: Mycobacterium tuberculosis H37Rv growth inhibition, no glycerol, confirmatory dose response (AID 449764);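 also: growth read after 7 days of incubation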
# Conditions: series mostly up to 100 µM
row,SMILES,outcome
1,Brc1cccc2sc(N3CCN(c4ccccc4)CC3)nc12,inactive
2,NC(=O)/C(=N\OC(=O)c1ccco1)c1nc(-c2ccc(Br)cc2)cs1,inactive
3,Cc1cccc(C)c1OCC(O)CN1CCC(CN2C(=O)c3cccc4cccc(c34)C2=O)CC1 (centres undefined),inactive
4,CC1(C)SC(=S)N(NC(=O)Nc2cccc3ccccc23)C1N(O)C(=O)Nc1ccccc1 (centres undefined),inactive
5,O=[N+]([O-])c1nn(-c2ccc(Cl)cc2)n(O)c1=NCc1cccnc1,inactive
6,CCCCCCC(=O)N/N=C/c1ccc(Br)cc1,inactive
7,CCCCCCSc1nsc(NC(=O)CC(C)C)n1,inactive
8,CCOc1ccc(NC(=S)Nc2cc(-c3ccccc3)[nH]n2)cc1,inactive
9,COC(=O)Cc1ccc(NC(=S)Nc2ccccn2)cc1,inactive
10,CC(C)c1ccc2nc(N)sc2c1,inactive
11,O=C(/C=C/c1ccc(Cl)cc1)N1CCN(c2ccc(Cl)cc2[N+](=O)[O-])CC1,inactive
12,COC(=O)c1cc(NC(=O)c2c(F)c(F)c(F)c(F)c2F)cc(C(=O)OC)c1,inactive
13,NC(=O)N1CCC2(CC1)NC(=O)N(c1ccccc1)N2,inactive
14,O=C(/C=C/c1ccc(OCCCF)cc1)Nc1ccnc(-c2ccncc2)n1,inactive
15,Cc1oc(C)c2c(=O)ccc3c(c12)OC(N)=C(C#N)C3c1ccccc1Cl (centres undefined),inactive
16,Cc1nn(C(C)(C)C)c(NC(=O)c2ccc(Cl)cc2Cl)c1Br,inactive
17,O=C(c1ccccc1)c1nn(-c2ccc(Cl)cc2)cc1C(=O)c1cc2ccccc2oc1=O,inactive
18,Cc1ccc(F)cc1CNC(=O)c1cc(COc2ccc3ncccc3c2)on1,inactive
19,CCN(CC)S(=O)(=O)c1cc(C(=O)Oc2cccc(-c3cnc4ccccc4n3)c2)ccc1Br,inactive
20,Cc1cc(-n2c(C)cc(C(=O)COc3ccc4ccc(=O)oc4c3)c2C)no1,inactive
21,COc1ccc(N/C=C(\C2OC(=O)c3ccccc32)[N+](=O)[O-])cc1 (centres undefined),inactive
22,CC(C)c1nc2scc(-c3ccc(Cl)cc3)c2c(=O)n1N,inactive

row,SMILES,outcome
1,NN/C(=C\[N+](=O)[O-])Nc1ccc(Cl)cc1,inactive
2,C/C(CC(=O)Nc1ccc2c(c1)OCCO2)=N\NC(=O)c1ccccc1F,inactive
3,Cc1ccc2c(c1)Oc1ccc(NC(=O)CCl)cc1C(=O)N2,inactive
4,CCCc1cc(=O)[nH]c(SCC(=O)N2CCCC2=O)n1,inactive
5,O=C(Nc1ccc(-n2cccc2)cc1)C1CC1,inactive
6,O=c1c2ccc(Cl)cc2nc(-c2ccc([N+](=O)[O-])cc2)n1O,inactive
7,COc1ccc(N2CCN(Cc3cc4c(cc3O)CCC4)CC2)cc1,inactive
8,C=CCn1c(N)cc(=O)nc1SC(CC)C(=O)Nc1ccc(C(C)=O)cc1 (centres undefined),inactive
9,C[C@H](O)[C@H](O)[C@H]1CNc2nc(N)[nH]c(=O)c2N1,inactive
10,CCCCc1ccc(NC(=S)N2CCN(c3ncccn3)CC2)cc1,inactive
11,COC(=O)Cc1ccc(NC(=O)c2ccc(Br)o2)cc1,inactive
12,C=C(C)C1CCC(C)=C1COC(=O)Nc1ccccc1 (centres undefined),inactive
13,Cc1nc(SCC(=O)Nc2ccc(OCc3ccccc3)cc2)n[nH]1,inactive
14,COc1ccc(-c2cc3n(n2)CCc2nc4ccccc4n2-3)cc1,inactive
15,C/C(=C\C(=O)c1ccccc1)Nc1ccc(Cl)c(Br)c1,inactive
16,COc1ccc(/C(O)=C/Sc2nnc(Cc3ccccc3)o2)cc1,inactive
17,CCn1c2ccccc2c2cc(NC(=O)CN(C)CC(=O)Nc3ccc(N4CCOCC4)cc3)ccc21,inactive
18,C=CCc1cccc2cc(C(=O)OCC(=O)c3ccccc3)c(=O)oc12,inactive
19,COc1cc(/C=C2\C(=O)NN(c3ccc(C)cc3)C2=O)cc([N+](=O)[O-])c1O,inactive
20,O=C1CCC(=O)N1CNc1ccc(Oc2ccccc2)cc1,inactive
21,O=C(OCc1ccccc1)c1cccc(-c2nnn(Cc3ccccc3)n2)c1,inactive
22,O=C(CSc1n[nH]c(-c2ccccc2)n1)Nc1ccc(Br)cn1,inactive

row,SMILES,outcome
1,CN1CCN2c3ccccc3Cc3ccccc3C2C1 (centres undefined),inactive
2,O=c1c2c3c(sc2nc(N2CCNCC2)n1-c1cccc(Cl)c1)CCCCC3,inactive
3,CC(C)(C)c1nc2sc3c(c2c(=O)o1)CCCC3,inactive
4,CCCCOC(=O)c1c(C)oc2ccc(NS(=O)(=O)c3ccc4c5c(cccc35)C(=O)N4)cc12,inactive
5,COC(OC)c1ccnc(-c2ccc(OC(=O)c3cccs3)cc2)n1,inactive
6,CCOc1ccc(OCc2ccc(C(=O)N/N=C(\C)c3ccccn3)cc2)cc1,inactive
7,C/C(=N\NC(=O)CC(C)C)c1c(C(F)(F)F)[nH]n(-c2nc3ccccc3s2)c1=O,inactive
8,Oc1cccc(-c2nc3ccccc3s2)c1,inactive
9,Cc1ccc(NC(=O)CNCc2cccs2)cc1Br,inactive
10,COC(=O)c1ccc(N/C(C)=C/C(=O)c2ccc(C)o2)cc1,inactive
11,O=C(c1cccc([N+](=O)[O-])c1)N1CCN(c2ccc(N3CCOCC3)nn2)CC1,inactive
12,S=c1[nH]c2ccc3ccccc3c2[nH]1,inactive
13,Oc1ccccc1C=NC1=NN(c2cccc(C(F)(F)F)c2)CC1,inactive
14,CCCCCCc1ccc(N2C[C@H](C)[C@@H](CC(=O)NCc3ccccc3)C2=O)cc1,inactive
15,O=Cc1ccc(-c2ccc(Cl)cc2Cl)[nH]1,inactive
16,O=C(Nc1ccc(-c2noc(CCc3ccccc3)n2)cc1)c1cccnc1,inactive
17,CNC(=O)c1csc(-c2ccc(Cl)cc2)n1,inactive
18,CN1C(=O)c2cccc3c(Br)ccc(c23)C1=O,inactive
19,O=C(C1CC(=O)N(c2ccc3c(c2)OCCO3)C1)N1CCN(c2cccc(C(F)(F)F)c2)CC1 (centres undefined),inactive
20,CO/N=C\CC(=O)Nc1ccc(Oc2ccccc2)cc1,inactive
21,COc1ccc(-c2cc(C(=O)N(C)CC(=O)Nc3cccc(F)c3)c3ccccc3n2)cc1,inactive
22,CCc1ccc(NC(=O)c2ccc(C3SCC(=O)N3CCc3ccccc3)cc2)cc1 (centres undefined),inactive

row,SMILES,outcome
1,COc1cc(/C=N/N2CCOCC2)ccc1OCc1ccc(Cl)cc1,inactive
2,CC(C)OC(=O)c1ccc(N)cc1,inactive
3,CC(=O)Oc1ccc2occ(C(=O)c3cccs3)c2c1,inactive
4,CCCC1CCC(C(=O)Nn2c(C)nc3ccccc3c2=O)CC1 (centres undefined),inactive
5,CCOC(=O)c1cc(CC)sc1NC(=O)c1cc(OCC)c(OCC)c(OCC)c1,inactive
6,Nc1nc2ccccc2n1/N=C/c1ccc(Br)cc1,inactive
7,CCOc1cc(C2NN=C(c3ccc(C)cc3)S2)ccc1O (centres undefined),inactive
8,CC(=O)c1ccc(NC(=O)COC(=O)c2c3c(nc4ccccc24)/C(=C\c2cccs2)CCC3)cc1,inactive
9,CC(/C=C/C=C/c1ccccc1)=N\NC(=O)c1cccnc1,inactive
10,Cc1ccc(-c2cn3cccnc3n2)cc1NC(=O)c1ccc(Br)o1,inactive
11,CCNc1nc(NCC)n2c(SC(C(=O)Nc3cc(C)ccc3C)c3ccccc3)nnc2n1 (centres undefined),inactive
12,Clc1nc2c(-c3ccccc3)nnn2c2ccccc12,inactive
13,CCCCc1ccc(NC(=O)CSC2=NN3CCCC(=O)N=C3S2)cc1,inactive
14,COc1ccccc1/C=C/C1=NC(=C\C=C/c2ccccc2)/C(=O)O1,inactive
15,Cc1ccc(-c2nnc(C)c(N3CCCC3)n2)cc1,inactive
16,CC(OC(=O)CCN=C1NS(=O)(=O)c2ccccc21)C(=O)Nc1ccc(F)c(F)c1F (centres undefined),inactive
17,COc1cc(NC(=O)c2ccc(C(C)(C)C)cc2)c(OC)cc1NC(=O)CN1CCCCC1,inactive
18,Cc1sc2nc(CN(C(=O)NC3CCCCC3)C3CCCC3)[nH]c(=O)c2c1C,inactive
19,Cc1cc(Nc2ccccc2)c2c([N+](=O)[O-])ccc(C)c2n1,inactive
20,O=Cc1ccc2noc(-c3ccc(Cl)cc3)c2c1,inactive
21,Cc1nn(-c2ccccn2)c2c1-c1nc(N3CCOCC3)ncc1CC2,inactive
22,CC(C)N1C(=O)NC(=O)C2(Cc3cc([N+](=O)[O-])ccc3N(C)C2c2ccccc2)C1=O (centres undefined),inactive

row,SMILES,outcome
1,CN(C)c1nc(NCc2ccccc2)nc(N/N=C/c2ccc3c(c2)OCO3)n1,inactive
2,CCCCn1c(N)c(N(CC(C)C)C(=O)c2oc3c(Cl)cccc3c2C)c(=O)[nH]c1=O,inactive
3,OCCN(/C=N/c1nc(-c2ccc(Br)cc2)cs1)CCO,inactive
4,CC(C)(C)n1c(O)c(C=Nc2ccc3c(c2)CCC3)c(=O)[nH]c1=O,inactive
5,CCOC(=O)c1c(/N=C/N(C)C)sc(/C=N/Nc2ccccc2)c1-c1ccccc1Cl,inactive
6,COCCn1c(-c2ccc(OC(F)(F)C(F)C(F)(F)F)cc2)nc2c1c(=O)[nH]c(=O)n2CC(C)C (centres undefined),inactive
7,N#CCCn1cc(/C=C2\NC(=S)N(c3ccccc3)C2=O)c(-c2ccc(-c3ccccc3)cc2)n1,inactive
8,COc1ccccc1N1C(=O)NC(=O)/C(=C/c2ccc([N+](=O)[O-])s2)C1=O,inactive
9,CN1/C(=N\O)c2cccc3cccc1c23,inactive
10,Cc1cc(OCc2nc3ccccc3s2)ccc1N,inactive
11,Cc1cc(O)c(/C=N/Nc2cccc(Cl)c2)c(=O)o1,inactive
12,COc1ccc(-c2c(-c3cc(OC)cc(OC)c3)n(C)c3ccc(-c4ccn[nH]4)cc23)cc1,inactive
13,Nc1ccc(N=Nc2ccccc2)c(N)n1,inactive
14,CC(=O)/C(=C\Nc1ccc(OCc2ccccc2)cc1)c1ccccc1,inactive
15,CCC(C)OC(=O)C(C)Oc1ccc(-c2ccccc2)cc1 (centres undefined),inactive
16,CC(=O)c1cccc(Nc2nc(-c3cccnc3)cs2)c1,inactive
17,O=c1[nH][nH]c(-c2ccccc2O)c1C(C[N+](=O)[O-])c1cccc(Cl)c1 (centres undefined),inactive
18,COc1cc2[nH]c(Cl)c([N+](=O)[O-])c2cc1OC,inactive
19,C#CCOC(=O)/C(=C/c1ccc(F)cc1)NC(C)=O,inactive
20,CN1[C@@H]2CC[C@H]1CC(OC(=O)[C@H](CO)c1ccccc1)C2 (some centres undefined),inactive
21,CCOc1cc(/C=N\NC(=O)Cn2nc([N+](=O)[O-])cc2C)ccc1OCc1cccc2ccccc12,inactive
